These results are taken from PubChem BioAssay (Tox21).

The structures appear in SMILES notation. Several values for one entry are separate records, joined by “and”; a condition that tells them apart may be missing. Equal values may be shown once. Unmarked numbers belong to inactive results. Results filed as inconclusive are left out. Activity calls are given as the source filed them. Unless noted, calls come from the whole dose curve; as a rule, active = well fitted curve in the direction sought with a large enough effect in the repeat runs; inconclusive = weak or mixed curves; inactive = no such curve, though single readings can be large; an effect the other way counts as inactive or inconclusive.

Assay [1] can be described thus: qHTS assay for small molecule agonists of the p53 signaling pathway (AID 651631; calls by dose curve; note: nearly all actives have a fitted effect of over 15% in size). The gist of the method:
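Beta-lactamase reporter activity under p53 response elements was quantified in HCT-116 cells by FRET fluorescence, following 16 h incubation with test compounds at 37 °C and 2 h substrate development at room temperature.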

A short description of assay [2]: qHTS assay for small molecules that induce genotoxicity in human embryonic kidney cells expressing luciferase-tagged ATAD5 (AID 651632). Note: nearly all actives have a fitted effect of over 15% in size. The gist of the method: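 Luminescent reporter readout, HEK293T ATAD5-luc line: 16 hr drug exposure (37C, 5% CO2) followed by Amplite, 30 min RT.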
(qHTS replaces the single test concentration by a dilution series.)

Assay [3] can be described thus: qHTS assay for small molecule agonists of the p53 signaling pathway - cell viability (AID 651633; calls by dose curve;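 note: p53RE-bla HCT reporter cells with a stable beta-lactamase p53 reporter; series mostly up to about 83 µM; nearly all actives have a fitted effect of over 30% in size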). The gist of the method: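 p53RE-bla cells, seeded at 4,000 per well and rested 5 h at 37 C/5% CO2, received compounds in DMSO for 16 h at 37 C. CellTiter-Glo was then added, and luminescence was read after 30 min at room temperature to gauge cytotoxicity.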
A short description of assay [4]: qHTS assay for small molecules that induce genotoxicity in human embryonic kidney cells expressing luciferase-tagged ATAD5 - cell viability (AID 651634; calls by dose curve; note: nearly all actives have a fitted effect of over 25% in size). The gist of the method:
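Viability read: CellTiter-Fluor fluorescence, 30 min at 37C. Cells: HEK293T, luciferase-tagged ATAD5. Exposure: 15.5 hr, 37C, 5% CO2, compound or DMSO vehicle.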

Assay [5] in a line: qHTS assay for small molecule disruptors of the mitochondrial membrane potential - cell viability (AID 720634; calls by dose curve;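 note: human HepG2 liver cancer cells; series mostly up to about 83 µM; nearly all actives have a fitted effect of over 20% in size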). The gist of the method:
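HepG2, 1 hr compound, 37 C. ATP luminescence via CellTiter-Glo, 30 min RT, same well as m-MPI.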

The nature of assay [6]: qHTS assay to test for compound auto fluorescence at 590 nm (red) in HepG2 cells (AID 720674). The procedure, abridged:
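Rose Bengal sodium served as the red fluorophore standard. HepG2 monolayers (overnight attachment, MEM with 10% FBS) were exposed to test compounds for 1 hr at 37 C and read at Ex 540/Em 590 nm.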

Assay [7] is described as follows: qHTS assay to test for compound auto fluorescence at 535 nm (green) in HepG2 cells (AID 720675).
The nature of assay [8]: qHTS assay to test for compound auto fluorescence at 460 nm (blue) in HEK293 cells (AID 720678). The procedure, abridged:
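HEK293, 2,000 cells/well, 10% dialyzed FBS; attach 4-5 hr 37C; pin compound or DMSO; o/n 37C/5% CO2; fluorescence 405/460 nm; triamterene-equivalent units.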

A short description of assay [9]: qHTS assay to test for compound auto fluorescence at 590 nm (red) in HEK293 cells (AID 720679). The procedure, abridged: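 Intensity at 540nm excitation and 590nm emission is reported as Rose Bengal sodium-equivalent autofluorescence. Measurements followed overnight exposure (37C, 5% CO2) of HEK293 cells, 2,000 per well, to 23 nL compound.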
The nature of assay [10]: qHTS assay to test for compound auto fluorescence at 535 nm (green) in HEK293 cells (AID 720680).
Assay [11] can be described thus: qHTS assay to test for compound auto fluorescence at 460 nm (blue) in HEK293 cell free culture (AID 720681). The gist of the method:
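Test compounds were pinned into cell-free culture medium (DMEM with 10% FBS) and fluorescence was read directly at Ex/Em 405/460 nm. Signals were expressed as fluorescence equivalents of triamterene, with DMSO vehicle as control.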

A short description of assay [12]: qHTS assay to test for compound auto fluorescence at 535 nm (green) in HEK293 cell free culture (AID 720682). The procedure, abridged:
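Each library compound, or DMSO control, is added by pintool to medium alone, comprising DMEM and 10% FBS. Emission at 535 nm following 485 nm excitation is quantified against fluorescein.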

The nature of assay [13]: qHTS assay to test for compound auto fluorescence at 590 nm (red) in HEK293 cell free culture (AID 720683). The gist of the method:
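Tox21 10K library compounds were pinned into cell-free DMEM with 10% FBS and fluorescence was read at excitation 540 nm. Activity is expressed as Rose Bengal sodium equivalency.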

The nature of assay [14]: qHTS assay to test for compound auto fluorescence at 590 nm (red) in HepG2 cell free culture (AID 720684). The procedure, abridged:
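Red fluorescence (540 nm excitation, 590 nm emission) was measured after compound transfer into cell-free MEM supplemented with 10% FBS. Values are equivalencies against Rose Bengal sodium.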

A short description of assay [15]: qHTS assay to test for compound auto fluorescence at 460 nm (blue) in HepG2 cell free culture (AID 720685). The gist of the method: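 Compound (23 nL) or DMSO pinned into cell-free MEM with 10% FBS; blue fluorescence read at 405/460 nm excitation/emission, expressed as auto-fluorescence equivalency to triamterene.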
Assay [16] can be described thus: qHTS assay to test for compound auto fluorescence at 460 nm (blue) in HepG2 cells (AID 720687). The gist of the method: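 Cells (2,000/well in MEM with 10% FBS) attached overnight at 37 C, then were exposed to compound or DMSO for 1 hr at 37 C, 5% CO2. Fluorescence read at Ex/Em 405/460 nm, expressed as triamterene-equivalent signal.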
The target in assay [17] is Glucocorticoid receptor (Homo sapiens) (UniProt P04150). As to the kind of experiment: qHTS assay to identify small molecule antagonists of the glucocorticoid receptor (GR) signaling pathway (AID 720692; active = well fitted inhibition curve with a large enough effect in the signal ratio in the repeat runs, not every such curve was filed as active; the % refers to the signal ratio). The procedure, abridged:
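Inhibition of glucocorticoid signalling is measured in HeLa cells with a GRE-controlled beta-lactamase reporter; cells are co-treated with compound and 5 nM dexamethasone (final) for 18 h before FRET substrate readout.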

Assay [18] is described as follows: qHTS assay to test for compound auto fluorescence at 535 nm (green) in HepG2 cell free culture (AID 720686).
For assay [19], the target named is Glucocorticoid receptor (Homo sapiens) (UniProt P04150). Briefly: qHTS assay to identify small molecule agonists of the glucocorticoid receptor (GR) signaling pathway (AID 720691; active = well fitted activation curve with a large enough effect in the signal ratio in the repeat runs, not every such curve was filed as active; the % refers to the signal ratio). The gist of the method:
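qHTS in GR-bla HeLa cells: 4 h settling at 37 C/5% CO2, 18 h compound incubation at 37 C, 2 h LiveBLAzer B/G FRET substrate at room temperature, fluorescence intensity measured.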

Assay [20] can be described thus: qHTS assay for small molecule disruptors of the mitochondrial membrane potential (AID 720635). Note: potency is the fitted concentration of half-maximal effect. The procedure, abridged:
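HepG2 cells (2,000/well) attached overnight at 37C, then took compound for 1 hr at 37C, 5% CO2. Mito-MPS dye was added for 30 min; fluorescence was read at 490/535 nm (monomers) and 540/590 nm (aggregates).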
% is set by controls: 0 for no effect and ±100 for the full control effect.

Glucocorticoid receptor (Homo sapiens), sequence (P04150 whole entry, looked up): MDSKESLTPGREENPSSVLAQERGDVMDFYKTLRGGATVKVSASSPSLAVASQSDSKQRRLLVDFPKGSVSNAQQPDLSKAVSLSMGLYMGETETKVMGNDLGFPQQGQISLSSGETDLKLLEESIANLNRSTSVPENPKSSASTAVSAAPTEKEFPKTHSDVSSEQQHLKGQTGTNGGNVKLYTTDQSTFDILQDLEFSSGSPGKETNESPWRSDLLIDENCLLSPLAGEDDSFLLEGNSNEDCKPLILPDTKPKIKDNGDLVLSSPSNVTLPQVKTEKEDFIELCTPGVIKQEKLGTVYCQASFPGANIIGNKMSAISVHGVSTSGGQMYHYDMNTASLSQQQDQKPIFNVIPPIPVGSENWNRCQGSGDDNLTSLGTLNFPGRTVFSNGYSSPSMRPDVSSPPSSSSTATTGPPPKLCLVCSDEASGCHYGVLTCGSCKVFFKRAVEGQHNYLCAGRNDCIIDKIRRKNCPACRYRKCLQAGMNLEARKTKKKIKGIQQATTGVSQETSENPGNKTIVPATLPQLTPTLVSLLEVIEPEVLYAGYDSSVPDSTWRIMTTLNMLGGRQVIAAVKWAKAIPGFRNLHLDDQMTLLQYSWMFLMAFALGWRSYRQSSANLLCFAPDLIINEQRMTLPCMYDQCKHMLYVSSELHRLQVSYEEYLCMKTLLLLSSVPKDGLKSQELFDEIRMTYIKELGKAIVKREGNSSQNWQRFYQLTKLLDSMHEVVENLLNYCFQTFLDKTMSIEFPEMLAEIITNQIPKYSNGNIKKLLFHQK

In the case of `CC(=O)N(O)CCCCCNC(=O)CCC(=O)N(O)CCCCCNC(=O)CCC(=O)N(O)CCCCCN`, the Potency result in assay [1], in [2], in [3], in assay [4], in assay [5] and in assay [17] was “inactive” each time. Besides, the fluorescence, relative to Rose Bengal in [6] was 0.119% [at 18.6 µM]. Moreover, the fluorescence, % of fluorescein control in [7] was -0.0519% [at 18.6 µM]. The fluorescence, % of triamterene in assay [8] was -0.0021% [at 18.6 µM]. Besides, the fluorescence, % of fluorescent control in assay [9] was -0.043% [at 18.6 µM]; in [11], 0.0573% [at 18.6 µM]; in assay [13], -0.0386% [at 18.6 µM]; in [15], 0.0393% [at 18.6 µM]; in [16] it was 0.041% [at 18.6 µM]. In addition, the fluorescence, % of fluorescein in [10] is 0.127% [at 18.6 µM]. For the same compound, the activity change in assay [12] was 0.033% [at 18.6 µM]. The fluorescence, % of Rose Bengal in assay [14] was -0.352% [at 18.6 µM].
Take `c1ccc(CNCc2ccccc2)cc1`: the Potency entry in [1], in [2], in [3], in [4], in [5] and in assay [11] was “inactive” each time. Also, the Potency entry in assay [15], in assay [16] and in [19] was “inactive” throughout. Moreover, the outcome in assay [6], in assay [9], in [13], in assay [14] and in [18] was inactive.
`C=CC[N+]1([C@H]2C[C@H]3[C@@H]4CC[C@H]5C[C@H](OC(C)=O)[C@@H](N6CCCCC6)C[C@]5(C)[C@H]4CC[C@]3(C)[C@H]2OC(=O)CC)CCCCC1`: the Potency result in assay [1], in [2], in assay [3], in assay [4], in assay [11] and in assay [15] was “inactive” each time. Moreover, in assay [16], the Potency entry is “inactive”. Besides, the outcome in assay [6], in assay [7], in assay [9], in assay [10], in assay [12] and in [13] was inactive. For the same compound, the compound was called inactive in assay [14].
For `CC(=O)CC(=O)c1ccccc1`, the Potency result in assay [1], in [2], in [3], in [5], in assay [20] and in assay [8] was “inactive” throughout. The Potency result in assay [11], in assay [15], in assay [19] and in assay [17] was “inactive” each time. Moreover, the compound was classed as inactive in assay [6], in assay [7], in assay [9], in [10], in assay [12] and in [13]. For the same compound, the compound was classed as inactive in assay [14] and in assay [18].
For `CCCCC(CC)COCCCN` (configuration not stated), the Potency result in assay [1], in assay [2], in assay [3], in assay [4], in [8] and in assay [11] was “inactive” throughout. In addition, the Potency result in [17] is “inactive”. The compound was called inactive in assay [6], in [7], in assay [10], in assay [12], in [13] and in assay [14].
With `CC(=O)/C(C)=C/C1C(C)=CCCC1(C)C` (configuration not stated), the Potency result in [1], in assay [2], in assay [3], in assay [4], in assay [20] and in [11] was “inactive” each time. Also, the Potency result in assay [15], in assay [16] and in [17] was “inactive” throughout. Besides, the call in assay [6], in assay [7], in assay [10], in assay [12], in assay [14] and in assay [18] was inactive.
With `C#CCOC(=O)[C@@H](C)Oc1ccc(Oc2ncc(Cl)cc2F)cc1`, the Potency entry in assay [1], in [2], in assay [3], in assay [4], in assay [8] and in assay [11] was “inactive” in each case. Moreover, the Potency entry in assay [15], in assay [16] and in assay [19] was “inactive” throughout. Besides, the call in [6], in [7], in assay [12], in assay [13] and in assay [14] was inactive.
As to `O=C(O)Cc1sc(-c2ccccc2)nc1-c1ccc(Cl)cc1`, the Potency entry in assay [1], in assay [2], in [3], in [4], in assay [11] and in assay [15] was “inactive” in each case. Besides, the Potency result in assay [16], in assay [19] and in assay [17] was “inactive” throughout. Besides, the Potency in assay [20] is 24.8 µM (active) and 23.7 µM (active) and 26.6 µM (active). The outcome in assay [6], in assay [7], in assay [9], in assay [10], in [13] and in assay [14] was inactive. Moreover, the result in [18] was inactive.
